The nature of assay [1]: qHTS RealTime-Glo MT Cell Viability Assay in HEK293 cells - 0 hour (AID 1224880). Further: top concentration of the series differs between compounds; nearly all actives have a fitted effect of over 45% in size. The gist of the method: (§1)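 Kinetic, non-lysing viability readout. Seed HEK293 (600/well) with reagent, incubate 5 h at 37 C/5% CO2, pin 23 nL compound in DMSO, incubate at 37 C, read luminescence at 0, 8, 16, 24, 32, 40 h.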
On the technique in general: Quantitative high-throughput screening tests each substance at several concentrations.

Assay [2] can be described thus: A CellTox Green Cytotoxicity Assay to monitor cytotoxicity in HEK293 cells - 32 hour (AID 1224881). Further: nearly all actives have a fitted effect of over 40% in size. The gist of the method:
(§2)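 Real-time, in one plate: 600 HEK293 cells/well with dead-cell DNA dye, pinned compound after 5 h, 37 C incubation over 40 h; viable cells give no appreciable fluorescence.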

The nature of assay [3]: A CellTox Green Cytotoxicity Assay to monitor cytotoxicity in HepG2 cells - 0 hour (AID 1224882). Further: nearly all actives have a fitted effect of over 35% in size. The gist of the method:
(§3)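 Cytotoxicity was tracked as dead-cell DNA fluorescence in HepG2 cells treated with test compounds at 37 C; each time-point value comes from one kinetic series spanning 0, 8, 16, 24, 32 and 40 h.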

Assay [4] can be described thus: A CellTox Green Cytotoxicity Assay to monitor cytotoxicity in HepG2 cells - 32 hour (AID 1224883). Further: nearly all actives have a fitted effect of over 50% in size. Further: potency means the concentration at half of the fitted maximal effect. The method in brief: as §3
Assay [5] in a line: A CellTox Green Cytotoxicity Assay to monitor cytotoxicity in HEK293 cells - 8 hour (AID 1224884). Further: nearly all actives have a fitted effect of over 35% in size. The gist of the method: as §2
The nature of assay [6]: qHTS RealTime-Glo MT Cell Viability Assay in HEK293 cells - 24 hour (AID 1224886). Further: top concentration of the series differs between compounds; nearly all actives have a fitted effect of over 50% in size. The gist of the method: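 HEK293 cells seeded with NanoLuc/prosubstrate reagent, rested 5 h at 37 C, then dosed and kept at 37 C up to 40 h. Nonlytic real-time luminescence from viable cells read at 0, 8, 16, 24, 32 and 40 h.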
The nature of assay [7]: qHTS RealTime-Glo MT Cell Viability Assay in HEK293 cells - 8 hour (AID 1224887). Further: top concentration of the series differs between compounds; nearly all actives have a fitted effect of over 50% in size. The method in brief:
as §1

Assay [8] can be described thus: A CellTox Green Cytotoxicity Assay to monitor cytotoxicity in HEK293 cells - 16 hour (AID 1224888). Further: nearly all actives have a fitted effect of over 35% in size. The gist of the method:
as §2

A short description of assay [9]: qHTS RealTime-Glo MT Cell Viability Assay in HepG2 cells - 0 hour (AID 1224889). Further: nearly all actives have a fitted effect of over 50% in size. The gist of the method: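 HepG2 cells (600/well) were dispensed with RealTime-Glo reagents, incubated 5 h at 37 °C, then treated with compounds in DMSO for up to 40 h. Nonlytic NanoLuc luminescence reflecting viable cells was read at each stated time point.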
Assay [10] can be described thus: A CellTox Green Cytotoxicity Assay to monitor cytotoxicity in HepG2 cells - 8 hour (AID 1224890). Further: nearly all actives have a fitted effect of over 45% in size. The method in brief: as §3
Assay [11] can be described thus: qHTS assay to identify small molecule antagonists of the estrogen receptor alpha (ER-alpha) signaling pathway using the BG1 cell line in the presence of 0.1 nM 17-beta-estradiol - cell viability counter screen (AID 1259241). Further: nearly all actives have a fitted effect of over 40% in size. Further: potency means the concentration at half of the fitted maximal effect. The method in brief:
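VM7Luc4E2 cells (endogenous full-length ER-alpha, 4xERE-luciferase), cultured 5 days in charcoal-stripped serum, exposed to compounds with 0.1 nM 17beta-estradiol (final) for 22 hr at 37C. Viability read in same wells as live-cell protease fluorescence after 30 min.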

Assay [12] in a line: qHTS assay to identify small molecule antagonists of the androgen receptor (AR) signaling pathway using the MDA cell line in the presence of 0.5 nM R1881 - cell viability counter screen (AID 1259242). Further: nearly all actives have a fitted effect of over 45% in size. The method in brief: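 Cells seeded at 3,000/well and allowed 5 hr at 37C, 0% CO2 before compound transfer and R1881 (0.5 nM final) addition; 16 hr later, live-cell protease fluorescence indicated cytotoxicity.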

For assay [13], the target named is Androgen receptor (Homo sapiens) (UniProt P10275). The assay is described as follows: qHTS assay to identify small molecule antagonists of the androgen receptor (AR) signaling pathway using the MDA cell line in the presence of 0.5 nM R1881 (AID 1259243). Further: nearly all actives have a fitted effect of over 50% in size. The method in brief:
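Luminescence from an AR/GR-responsive MMTV-luciferase construct in MDA-kb2 breast carcinoma cells, read 30 min after ONE-Glo, following 16 hr co-treatment with compounds and 0.5 nM R1881.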

For assay [14], the target named is Estrogen receptor (Homo sapiens) (UniProt P03372). The assay is described as follows: qHTS assay to identify small molecule antagonists of the estrogen receptor alpha (ER-alpha) signaling pathway using the BG1 cell line in the presence of 0.1 nM 17-beta-estradiol (AID 1259244). Further: nearly all actives have a fitted effect of over 50% in size. Further: potency means the concentration at half of the fitted maximal effect. The method in brief:
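Luciferase signal from VM7Luc4E2 ERE-reporter cells, co-dosed with test compound and 0.1 nM final 17beta-estradiol for 22 h, read with ONE-Glo.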

Assay [15] is described as follows: qHTS assay to identify small molecule HDAC inhibitors (AID 1259364). Further: potency means the concentration at half of the fitted maximal effect.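 Further: wild-type HCT-116 cells with endogenous class I/II HDAC activity; nearly all actives have a fitted effect of over 45% in size.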 The method in brief:
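HCT-116 wt cells, 1,500/well, overnight attach. Compounds (DMSO) 2 h, 37 °C. HDAC-Glo I/II, 30 min RT. Luminescence.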

The nature of assay [16]: qHTS assay to identify small molecule HDAC inhibitors - cell viability counter screen (AID 1259365). The gist of the method: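 Wild-type HCT-116 cells, 1,500/well, cultured overnight, then compound-treated 2 h at 37 C. Viability measured as ATP luminescence with CellTiter-Glo after 30 min at room temperature.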
A short description of assay [17]: qHTS assay to identify small molecule agonists of the sonic hedgehog signaling (Shh) pathway - cell viability counter screen (AID 1259366). Further: nearly all actives have a fitted effect of over 50% in size. The gist of the method: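 NIH/3T3-derived Gli1-Luc reporter cells, 2,000 per well, received compound after 4 h and were treated about 23 h at 37C. Viability measured in the same wells by CellTiter-Fluor fluorescence after 1 h.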

Assay [18] can be described thus: qHTS assay to identify small molecule antagonists of the sonic hedgehog signaling (Shh) pathway - cell viability counter screen (AID 1259367). Further: nearly all actives have a fitted effect of over 55% in size. Further: potency means the concentration at half of the fitted maximal effect. The method in brief:
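Conditioned medium drove Shh signaling in 3T3 Gli1-Luc cells exposed to compounds at 37C and 5% CO2. Viability was determined from CellTiter-Fluor fluorescence, with reagent incubated 1 hr after 23 hr of treatment.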

Several values for one entry are separate records, joined by “and”; a condition that tells them apart may be missing. Identical values can stand only once. Records with an inconclusive call do not appear. The source holds several records for some structures; these can differ, active in one and inactive in another. Activity calls are given as the source filed them. The call rests on the fitted dose curve; in most records, active means well fitted curve in the direction sought with a large enough effect in the repeat runs; inconclusive means weak or mixed curves; inactive means no such curve, though single readings can be large; an effect the other way counts as inactive or inconclusive.

Androgen receptor (Homo sapiens), sequence (P10275 whole entry, looked up): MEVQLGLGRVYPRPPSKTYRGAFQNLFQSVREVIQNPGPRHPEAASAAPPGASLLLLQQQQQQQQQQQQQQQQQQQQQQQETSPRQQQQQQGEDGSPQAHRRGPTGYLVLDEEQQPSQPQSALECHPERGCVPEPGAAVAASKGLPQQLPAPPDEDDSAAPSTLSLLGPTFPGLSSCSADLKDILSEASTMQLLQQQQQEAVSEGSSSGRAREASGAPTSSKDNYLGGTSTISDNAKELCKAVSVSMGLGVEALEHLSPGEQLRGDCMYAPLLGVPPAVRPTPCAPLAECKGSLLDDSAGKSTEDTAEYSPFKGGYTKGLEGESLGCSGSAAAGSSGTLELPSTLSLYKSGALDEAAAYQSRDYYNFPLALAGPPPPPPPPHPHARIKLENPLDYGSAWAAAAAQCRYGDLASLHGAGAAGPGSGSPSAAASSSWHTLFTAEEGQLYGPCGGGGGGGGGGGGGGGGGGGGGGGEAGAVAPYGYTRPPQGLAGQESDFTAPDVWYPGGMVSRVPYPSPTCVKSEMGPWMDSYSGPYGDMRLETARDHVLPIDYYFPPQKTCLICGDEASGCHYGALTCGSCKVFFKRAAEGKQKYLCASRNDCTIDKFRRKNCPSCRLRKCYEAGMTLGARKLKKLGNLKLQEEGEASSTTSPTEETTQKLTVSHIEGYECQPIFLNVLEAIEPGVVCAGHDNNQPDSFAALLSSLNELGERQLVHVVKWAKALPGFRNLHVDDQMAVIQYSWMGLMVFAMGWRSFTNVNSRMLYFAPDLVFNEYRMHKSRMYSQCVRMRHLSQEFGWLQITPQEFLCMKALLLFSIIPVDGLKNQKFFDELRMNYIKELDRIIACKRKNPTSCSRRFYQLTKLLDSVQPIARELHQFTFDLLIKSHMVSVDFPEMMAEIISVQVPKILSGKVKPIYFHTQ
Estrogen receptor (Homo sapiens), sequence (P03372 whole entry, looked up): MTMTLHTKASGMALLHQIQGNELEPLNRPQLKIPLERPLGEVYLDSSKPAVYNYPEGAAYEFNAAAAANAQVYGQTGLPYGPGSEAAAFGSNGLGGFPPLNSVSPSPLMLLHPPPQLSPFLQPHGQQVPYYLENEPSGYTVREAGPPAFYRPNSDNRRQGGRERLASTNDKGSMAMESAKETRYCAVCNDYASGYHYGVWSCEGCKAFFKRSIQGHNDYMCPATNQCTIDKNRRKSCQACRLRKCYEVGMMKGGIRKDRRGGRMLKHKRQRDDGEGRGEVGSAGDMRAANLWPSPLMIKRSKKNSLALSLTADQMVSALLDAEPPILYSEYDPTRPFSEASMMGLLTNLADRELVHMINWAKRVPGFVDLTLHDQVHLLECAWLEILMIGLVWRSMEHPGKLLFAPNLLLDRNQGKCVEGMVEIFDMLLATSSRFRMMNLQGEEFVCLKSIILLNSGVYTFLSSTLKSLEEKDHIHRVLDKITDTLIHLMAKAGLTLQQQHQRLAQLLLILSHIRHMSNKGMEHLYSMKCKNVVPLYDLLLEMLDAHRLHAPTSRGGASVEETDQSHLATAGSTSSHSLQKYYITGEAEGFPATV

As for `O=C1CCCCC1`, the Potency result in assay [1], in assay [2], in [3], in assay [4], in [5] and in [6] was “inactive” each time. Also, the Potency result in [7], in assay [8], in assay [9], in assay [10], in [11] and in assay [12] was “inactive” throughout. Moreover, the Potency entry in assay [14], in assay [15], in assay [17] and in assay [18] was “inactive” each time. The result in [13] and in assay [16] was inactive.

Take `CC(C)(C)C(=O)C1C(=O)c2ccccc2C1=O`: the Potency result in assay [1], in assay [2], in assay [3], in assay [5], in assay [6] and in assay [7] was “inactive” in each case. Moreover, the Potency result in assay [8], in assay [9], in assay [10], in assay [12], in [15] and in [17] was “inactive” in each case. The Potency in [4] is 54.4 µM (active) and inactive; in assay [11], 54.5 µM (active); in [14] it was 61.1 µM (active); in assay [18] it was 60.5 µM (active). In addition, the compound was classed as inactive in assay [16].

In the case of `CCCCC(CC)COC(=O)/C=C\C(=O)OCC(CC)CCCC` (stereo not given), the Potency result in assay [1], in assay [2], in [3], in [4], in [5] and in [6] was “inactive” in each case. Besides, the Potency result in assay [7], in assay [8], in assay [9], in [10], in [11] and in assay [12] was “inactive” in each case. In addition, the Potency result in assay [15], in assay [17] and in assay [18] was “inactive” each time. The outcome in assay [13] and in [16] was inactive.

In the case of `Clc1ccc(Cl)c(Cl)c1Cl`, the Potency entry in assay [1], in assay [2], in assay [3], in assay [4], in assay [5] and in assay [6] was “inactive” throughout. For the same compound, the Potency entry in [7], in [8], in assay [9], in [10], in assay [11] and in assay [12] was “inactive” in each case. The Potency entry in assay [15], in assay [17] and in [18] was “inactive” throughout. Further, the call in assay [16] was inactive.

On to `O=C(Oc1ccccc1)c1ccc(O)cc1`, for which the Potency entry in [1], in assay [2], in assay [3], in assay [4], in assay [5] and in assay [6] was “inactive” throughout. Besides, the Potency result in assay [7], in assay [8], in assay [9], in assay [10], in [11] and in [12] was “inactive” in each case. Besides, the Potency result in assay [17] and in [18] was “inactive” throughout. In addition, the Potency in assay [15] is 21.8 µM (active) and 21.7 µM (active). The compound was called inactive in [16].

In the case of `CC1(C)CC(N=C=O)CC(C)(CN=C=O)C1` (stereo not given), the Potency entry in [1], in [2], in assay [3], in [4], in assay [5] and in assay [6] was “inactive” each time. Also, the Potency entry in [7], in [8], in assay [9], in assay [10], in [11] and in [12] was “inactive” in each case. Moreover, the Potency entry in assay [14], in [15], in assay [17] and in assay [18] was “inactive” each time. The call in assay [16] was inactive.

For the compound `C=CC(=O)OCCCCCCCC(C)C`, the Potency result in assay [1], in assay [2], in assay [3], in [4], in [5] and in assay [6] was “inactive” in each case. The Potency entry in assay [7], in assay [8], in assay [9], in assay [10], in assay [11] and in assay [12] was “inactive” each time. Also, the Potency result in [14], in assay [15], in assay [17] and in assay [18] was “inactive” in each case. Moreover, the outcome in assay [13] and in assay [16] was inactive.

Consider `CC(=O)CCc1ccccc1`, for which the Potency entry in assay [1], in assay [2], in assay [3], in [4], in assay [5] and in [6] was “inactive” each time. Moreover, the Potency result in assay [7], in assay [8], in [9], in [10], in assay [11] and in assay [12] was “inactive” in each case. The Potency entry in assay [15], in assay [17] and in assay [18] was “inactive” each time. Besides, in [16], the result was inactive.

These data come from PubChem BioAssay (Tox21).
